Source: PubChem
S1P1 ag: activates the human S1P1 receptor; Sphingosine 1-phosphate receptor 1 (Homo sapiens), P21453; S1P1 agonist cell-based reporter assay; activation, % at 4.5 µM; actives 1.5% (n = 16,000); AID 1044, 2008; in the data active = activation above about 80%
rat GALR2 agon: agonists of rat galanin receptor 2 (GALR2); Galanin receptor type 2 (Rattus norvegicus), O08726; cell-based GALR2 agonist screen; activation, % at 10 µM; actives 0.5% (n = 16,000); AID 833, 2007; in the data active = activation above about 15%
TLR4 MyD88 blk: inhibitors of human TLR4-MyD88 binding. Toll-like receptor 4 (Homo sapiens), O00206. Cell-based TLR4-MyD88 binding inhibition assay. inhibition, % at 10 µM. actives 0.06% (n = 16,000). AID 811, 2007; in the data active = inhibition above about 45%
Target sequence (O00206 whole entry, looked up): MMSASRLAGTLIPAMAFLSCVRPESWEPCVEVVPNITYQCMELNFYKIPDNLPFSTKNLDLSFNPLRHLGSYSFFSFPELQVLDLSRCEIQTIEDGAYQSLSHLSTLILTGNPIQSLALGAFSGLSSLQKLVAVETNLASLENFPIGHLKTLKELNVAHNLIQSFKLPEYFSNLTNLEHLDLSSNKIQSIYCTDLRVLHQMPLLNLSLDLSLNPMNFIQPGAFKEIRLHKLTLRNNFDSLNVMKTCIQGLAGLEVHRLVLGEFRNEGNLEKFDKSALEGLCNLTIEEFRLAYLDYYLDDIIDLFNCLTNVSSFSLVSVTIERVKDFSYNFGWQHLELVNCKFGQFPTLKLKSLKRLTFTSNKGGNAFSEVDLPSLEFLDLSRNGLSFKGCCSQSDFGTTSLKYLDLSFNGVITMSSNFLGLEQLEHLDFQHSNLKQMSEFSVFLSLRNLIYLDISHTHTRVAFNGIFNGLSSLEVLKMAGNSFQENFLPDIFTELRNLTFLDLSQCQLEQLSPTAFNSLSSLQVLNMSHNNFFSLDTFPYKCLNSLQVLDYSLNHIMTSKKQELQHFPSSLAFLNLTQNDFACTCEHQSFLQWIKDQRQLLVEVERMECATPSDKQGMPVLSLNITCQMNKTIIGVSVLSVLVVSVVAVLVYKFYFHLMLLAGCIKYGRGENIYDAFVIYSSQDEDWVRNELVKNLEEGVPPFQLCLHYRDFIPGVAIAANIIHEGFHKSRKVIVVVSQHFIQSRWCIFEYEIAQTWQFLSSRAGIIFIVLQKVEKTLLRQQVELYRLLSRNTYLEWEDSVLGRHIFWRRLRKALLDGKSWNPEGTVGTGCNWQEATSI
Numbers stand for hits. The list is not random: actives were taken first. Their share in the collection is about 2.3%.

Screening N/C(CS(=O)(=O)Cc1ccco1)=N\OC(=O)c1ccc(Cl)cc1 returned S1P1 ag inactive, rat GALR2 agon inactive and TLR4 MyD88 blk inactive.
For O=C(NCc1ccc2c(c1)OCO2)C1CCN(C(=O)OCc2ccccc2)CC1 the results were S1P1 ag inactive, rat GALR2 agon inactive and TLR4 MyD88 blk inactive.
For O=S(=O)(Cc1ccc(Cl)cc1)Cc1nc(-c2ccsc2)no1 the results were S1P1 ag inactive, rat GALR2 agon inactive and TLR4 MyD88 blk inactive.
`Oc1[nH]c2ccccc2c1N=Nc1nnc(-c2ccccc2)c(-c2ccccc2)n1` gave S1P1 ag 96.2, rat GALR2 agon inactive and TLR4 MyD88 blk inactive.
Screening CCOC(=O)/C(C#N)=C/Nc1ccccc1C(=O)NCCc1ccc(Cl)cc1 returned S1P1 ag inactive, rat GALR2 agon inactive and TLR4 MyD88 blk inactive.
Screening Cc1nc2ccccc2[nH]c1=O returned S1P1 ag inactive, rat GALR2 agon inactive and TLR4 MyD88 blk inactive.
For CC(=O)O[C@@H]1CSSC[C@H]1OC(C)=O the results were S1P1 ag inactive, rat GALR2 agon inactive and TLR4 MyD88 blk inactive.
Screening O=[N+]([O-])c1cc(C(F)(F)F)cc([N+](=O)[O-])c1Sc1ncc2ccccn12 returned S1P1 ag inactive, rat GALR2 agon inactive and TLR4 MyD88 blk inactive.
Cc1cc(C)c(C(=O)Nc2cccnc2)c(CC(C)(C)C(=O)O)c1 was read as S1P1 ag 81.7, rat GALR2 agon inactive and TLR4 MyD88 blk inactive.
`Oc1c(Cl)cc(Cl)cc1C1Nc2cc(Cl)c(C(F)(F)F)cc2N1` (centres undefined) gave S1P1 ag 106.2, rat GALR2 agon inactive and TLR4 MyD88 blk inactive.
`O=C(NCc1ccco1)c1ccc2c(c1)OCCCO2` gave S1P1 ag inactive, rat GALR2 agon inactive and TLR4 MyD88 blk inactive.
For N#CCCNc1ccc(N=Nc2ccc(Cl)cc2)cc1 the results were S1P1 ag 103.8, rat GALR2 agon inactive and TLR4 MyD88 blk inactive.
Screening S=C(NNC(=S)Nc1ccc2c(c1)OCCO2)NNc1ccccc1 returned S1P1 ag inactive, rat GALR2 agon inactive and TLR4 MyD88 blk inactive.
Cn1nc(C(C)(C)C)cc1C(=O)Nc1cccnc1 was read as S1P1 ag inactive, rat GALR2 agon inactive and TLR4 MyD88 blk inactive.
For OCCCNNC(=S)Nc1ccc(Cl)cc1Cl the results were S1P1 ag inactive, rat GALR2 agon inactive and TLR4 MyD88 blk inactive.
O=C(Nc1ccc(-c2nc3ccccc3s2)cc1)c1ccc2c(c1)CCO2 was read as S1P1 ag inactive, rat GALR2 agon inactive and TLR4 MyD88 blk inactive.
`c1ccc(-c2nsc(-n3ccc(-c4cccs4)n3)n2)cc1` gave S1P1 ag inactive, rat GALR2 agon 19.9 and TLR4 MyD88 blk inactive.
N#CCCN(Cc1cccs1)C(=O)c1cccs1 was read as S1P1 ag inactive, rat GALR2 agon inactive and TLR4 MyD88 blk inactive.
Screening Cc1cc(NC(=O)CN2CCCC2)no1 returned S1P1 ag inactive, rat GALR2 agon inactive and TLR4 MyD88 blk inactive.
Screening N#C/C(=N\Nc1cccc(C(F)(F)F)c1)C(=O)c1csc(-c2cccnc2)n1 returned S1P1 ag inactive, rat GALR2 agon inactive and TLR4 MyD88 blk inactive.
`COc1cc(N2CCCC2)c([N+](=O)[O-])cc1[N+](=O)[O-]` gave S1P1 ag inactive, rat GALR2 agon inactive and TLR4 MyD88 blk inactive.
N#CCCN(Cc1cccs1)C(=O)Nc1cccc(C(F)(F)F)c1 was read as S1P1 ag inactive, rat GALR2 agon 41.9 and TLR4 MyD88 blk inactive.
CC(=O)/C(=C\N(C)C)Sc1ccccn1 was read as S1P1 ag inactive, rat GALR2 agon inactive and TLR4 MyD88 blk inactive.
For O=C1c2cccc3cc([N+](=O)[O-])cc(c23)C(=O)N1Cc1ccccc1 the results were S1P1 ag inactive, rat GALR2 agon inactive and TLR4 MyD88 blk inactive.
`O=C1OCc2ccc(NS(=O)(=O)c3ccccc3)cc21` gave S1P1 ag inactive, rat GALR2 agon inactive and TLR4 MyD88 blk inactive.
Screening Clc1ccc(CSc2nnc(-n3cccc3)s2)cc1 returned S1P1 ag 80.3, rat GALR2 agon inactive and TLR4 MyD88 blk inactive.
Screening O=C(c1ccc(Cl)cc1)n1ccc(-c2cccc([N+](=O)[O-])c2)n1 returned S1P1 ag inactive, rat GALR2 agon 26.2 and TLR4 MyD88 blk inactive.
Screening N#C/C(=C\Nc1nccs1)S(=O)(=O)c1ccc(Cl)cc1 returned S1P1 ag inactive, rat GALR2 agon inactive and TLR4 MyD88 blk inactive.
For O=[N+]([O-])c1ccc(OS(=O)(=O)c2cccc3nsnc23)cc1 the results were S1P1 ag inactive, rat GALR2 agon 47.0 and TLR4 MyD88 blk inactive.
O=C1CNC(=S)N1Cc1cccs1 was read as S1P1 ag 97.7, rat GALR2 agon inactive and TLR4 MyD88 blk inactive.
For Cc1c(C#N)c(NC(=O)c2cccs2)n(Cc2cccs2)c1C the results were S1P1 ag inactive, rat GALR2 agon inactive and TLR4 MyD88 blk inactive.
S=C(NNc1c(Cl)cncc1Cl)Nc1ccc(Cl)cc1Cl was read as S1P1 ag 118.5, rat GALR2 agon inactive and TLR4 MyD88 blk inactive.
